# Experiments:
# Experiment in all cases: DAPPL (digital affinity profiling via proximity ligation, sequencing); 10 mM Tris-HCl pH 7.5, 50 mM NaCl, 1 mM DTT, 4% glycerol, room temperature, 30 min; GST-TFs on glutathione beads, 16-mer random dsDNA library, 0.1% formaldehyde crosslink after washing; high values mean tight binding
# [1] = target: ETV5 (Homo sapiens, UniProt P41161 1-510); details: protein: recombinant; tags: N-terminal GST; dsDNA, one strand shown
# How it was run: (§1)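 Sequencing on an Illumina NextSeq500 followed washing, crosslinking with 0.1% formaldehyde, proximity ligation (BsaI/T4 ligase, 1 h, 37 °C) and PCR amplification of pools that had been incubated for 30 min at room temperature with 200 nmole of a random double-stranded 16-mer DNA library in Tris/NaCl/DTT/glycerol buffer. Each pool held DNA-barcoded human transcription factors, expressed in yeast as GST fusions and captured on glutathione beads, plus a tag-only sample. Binding signal is a hexamer's read frequency for a factor divided by its frequency in the tag-only sample.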
# [2] = target: HSF1 (Homo sapiens, UniProt Q00613 1-529); details: protein: recombinant; tags: N-terminal GST; chain copies: 3; dsDNA, one strand shown
# Sequence of HSF1 (Q00613 whole entry): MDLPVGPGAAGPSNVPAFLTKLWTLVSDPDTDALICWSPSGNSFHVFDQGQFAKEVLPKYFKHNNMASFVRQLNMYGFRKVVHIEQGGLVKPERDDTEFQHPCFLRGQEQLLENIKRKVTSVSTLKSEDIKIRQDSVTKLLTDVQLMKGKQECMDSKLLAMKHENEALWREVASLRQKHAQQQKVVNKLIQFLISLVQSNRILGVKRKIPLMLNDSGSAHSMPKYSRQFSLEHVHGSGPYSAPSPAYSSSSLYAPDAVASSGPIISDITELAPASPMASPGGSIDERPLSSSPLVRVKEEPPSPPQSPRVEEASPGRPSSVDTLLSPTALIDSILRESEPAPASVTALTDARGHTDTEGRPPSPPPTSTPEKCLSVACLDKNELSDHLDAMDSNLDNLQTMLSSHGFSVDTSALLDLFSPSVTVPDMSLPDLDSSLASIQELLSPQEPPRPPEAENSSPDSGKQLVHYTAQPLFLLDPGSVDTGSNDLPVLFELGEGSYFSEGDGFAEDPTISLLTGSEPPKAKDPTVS
# How it was run: as §1
# [3] = target: T1, SPIC (Homo sapiens, UniProt Q8N5J4 1-248); details: protein: recombinant; tags: N-terminal GST; dsDNA, one strand shown
# T1 sequence: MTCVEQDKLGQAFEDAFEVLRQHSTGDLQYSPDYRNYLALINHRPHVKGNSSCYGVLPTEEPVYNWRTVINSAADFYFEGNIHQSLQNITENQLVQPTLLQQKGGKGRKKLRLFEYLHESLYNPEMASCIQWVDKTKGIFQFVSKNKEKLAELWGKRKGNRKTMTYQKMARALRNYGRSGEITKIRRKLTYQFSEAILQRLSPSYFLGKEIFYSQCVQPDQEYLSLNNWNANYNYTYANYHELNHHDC
# How it was run: as §1
# [4] = target: ELF4 (Homo sapiens, UniProt Q99607 1-663); details: protein: recombinant; tags: N-terminal GST; dsDNA, one strand shown
# Sequence of ELF4 (Q99607 whole entry): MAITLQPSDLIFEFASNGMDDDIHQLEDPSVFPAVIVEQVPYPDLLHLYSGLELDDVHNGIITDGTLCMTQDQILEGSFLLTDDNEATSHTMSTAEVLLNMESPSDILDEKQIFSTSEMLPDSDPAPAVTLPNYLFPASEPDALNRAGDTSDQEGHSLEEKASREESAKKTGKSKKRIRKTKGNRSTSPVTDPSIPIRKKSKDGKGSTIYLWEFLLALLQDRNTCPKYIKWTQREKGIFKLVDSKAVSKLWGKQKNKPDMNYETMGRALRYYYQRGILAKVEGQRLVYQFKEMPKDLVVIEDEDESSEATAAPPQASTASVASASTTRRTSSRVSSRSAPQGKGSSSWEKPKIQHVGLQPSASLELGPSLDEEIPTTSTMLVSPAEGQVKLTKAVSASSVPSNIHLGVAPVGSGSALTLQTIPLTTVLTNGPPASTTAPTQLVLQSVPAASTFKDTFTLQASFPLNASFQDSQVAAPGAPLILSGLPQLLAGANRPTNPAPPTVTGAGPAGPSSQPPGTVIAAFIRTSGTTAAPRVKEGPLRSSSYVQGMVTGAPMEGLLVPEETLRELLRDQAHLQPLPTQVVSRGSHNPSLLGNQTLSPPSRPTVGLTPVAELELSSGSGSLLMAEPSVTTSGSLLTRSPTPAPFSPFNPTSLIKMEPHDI
# How it was run: as §1
# [5] = target: T2, ELK4 (Homo sapiens, UniProt P28324-2 1-405); details: protein: recombinant; tags: N-terminal GST; dsDNA, one strand shown
# T2 sequence: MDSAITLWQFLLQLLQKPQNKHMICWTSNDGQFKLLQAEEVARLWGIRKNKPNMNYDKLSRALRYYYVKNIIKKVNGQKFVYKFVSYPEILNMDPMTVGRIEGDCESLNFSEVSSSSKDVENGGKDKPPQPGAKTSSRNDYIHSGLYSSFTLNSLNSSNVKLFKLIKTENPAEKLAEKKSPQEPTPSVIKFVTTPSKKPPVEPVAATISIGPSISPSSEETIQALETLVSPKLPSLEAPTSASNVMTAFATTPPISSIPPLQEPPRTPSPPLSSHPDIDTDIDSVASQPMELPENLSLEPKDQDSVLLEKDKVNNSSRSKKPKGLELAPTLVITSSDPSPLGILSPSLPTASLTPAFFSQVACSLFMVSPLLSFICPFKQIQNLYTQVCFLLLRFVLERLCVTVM
# How it was run: as §1
# [6] = target: T3, ETV2 (Homo sapiens, UniProt O00321 1-342); details: protein: recombinant; tags: N-terminal GST; dsDNA, one strand shown
# T3 sequence: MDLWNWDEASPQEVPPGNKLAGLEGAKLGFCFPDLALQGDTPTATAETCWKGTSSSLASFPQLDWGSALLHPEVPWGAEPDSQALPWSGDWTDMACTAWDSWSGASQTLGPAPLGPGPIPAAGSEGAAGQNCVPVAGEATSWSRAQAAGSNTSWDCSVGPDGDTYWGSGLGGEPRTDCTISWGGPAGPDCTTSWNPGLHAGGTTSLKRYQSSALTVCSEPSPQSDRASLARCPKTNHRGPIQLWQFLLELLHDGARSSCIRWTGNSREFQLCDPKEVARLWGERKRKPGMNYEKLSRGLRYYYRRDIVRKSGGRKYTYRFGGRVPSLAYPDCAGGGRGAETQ
# How it was run: as §1
# [7] = target: T4, ELF3 (Homo sapiens, UniProt P78545 1-371); details: protein: recombinant; tags: N-terminal GST; dsDNA, one strand shown
# T4 sequence: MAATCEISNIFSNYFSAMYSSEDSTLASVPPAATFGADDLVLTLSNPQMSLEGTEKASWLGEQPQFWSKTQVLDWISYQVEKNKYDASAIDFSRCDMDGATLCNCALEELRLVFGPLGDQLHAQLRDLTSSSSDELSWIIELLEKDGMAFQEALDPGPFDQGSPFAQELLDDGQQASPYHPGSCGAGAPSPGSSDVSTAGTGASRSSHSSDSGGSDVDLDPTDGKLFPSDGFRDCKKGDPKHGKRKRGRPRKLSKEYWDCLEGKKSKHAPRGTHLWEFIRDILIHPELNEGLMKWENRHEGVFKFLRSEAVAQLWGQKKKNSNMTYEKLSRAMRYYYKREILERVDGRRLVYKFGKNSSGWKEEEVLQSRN
# How it was run: as §1
# [8] = target: CRX (Homo sapiens, UniProt O43186 1-299); details: protein: recombinant; tags: N-terminal GST; dsDNA, one strand shown
# Sequence of CRX (O43186 whole entry): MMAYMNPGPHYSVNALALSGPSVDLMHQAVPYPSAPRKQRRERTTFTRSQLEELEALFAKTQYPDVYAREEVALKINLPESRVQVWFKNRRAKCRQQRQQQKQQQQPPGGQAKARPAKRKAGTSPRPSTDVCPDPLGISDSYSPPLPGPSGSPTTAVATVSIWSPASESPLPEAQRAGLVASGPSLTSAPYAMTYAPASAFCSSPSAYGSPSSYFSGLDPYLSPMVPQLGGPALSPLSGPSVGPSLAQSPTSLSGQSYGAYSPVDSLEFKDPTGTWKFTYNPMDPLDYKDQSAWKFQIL
# How it was run: as §1
# [9] = target: T5, ERF (Homo sapiens, UniProt P50548 1-548); details: protein: recombinant; tags: N-terminal GST; dsDNA, one strand shown
# T5 sequence: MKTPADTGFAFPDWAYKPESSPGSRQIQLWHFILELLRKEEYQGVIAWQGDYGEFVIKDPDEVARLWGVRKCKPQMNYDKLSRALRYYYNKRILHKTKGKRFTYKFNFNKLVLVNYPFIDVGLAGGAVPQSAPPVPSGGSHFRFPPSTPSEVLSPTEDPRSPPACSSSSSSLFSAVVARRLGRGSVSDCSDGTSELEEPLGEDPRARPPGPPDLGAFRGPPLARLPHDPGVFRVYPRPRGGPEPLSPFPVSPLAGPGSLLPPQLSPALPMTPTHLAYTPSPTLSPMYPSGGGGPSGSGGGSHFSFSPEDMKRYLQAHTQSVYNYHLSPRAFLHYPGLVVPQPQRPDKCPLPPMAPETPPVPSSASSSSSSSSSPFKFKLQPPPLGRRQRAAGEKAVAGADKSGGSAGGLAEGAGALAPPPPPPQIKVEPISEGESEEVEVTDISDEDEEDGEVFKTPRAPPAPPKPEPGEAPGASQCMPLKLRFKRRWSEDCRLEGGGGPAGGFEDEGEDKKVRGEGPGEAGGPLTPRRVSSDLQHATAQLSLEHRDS
# How it was run: as §1
# [10] = target: T6, ETV3L (Homo sapiens, UniProt Q6ZN32 1-361); details: protein: recombinant; tags: N-terminal GST; dsDNA, one strand shown
# T6 sequence: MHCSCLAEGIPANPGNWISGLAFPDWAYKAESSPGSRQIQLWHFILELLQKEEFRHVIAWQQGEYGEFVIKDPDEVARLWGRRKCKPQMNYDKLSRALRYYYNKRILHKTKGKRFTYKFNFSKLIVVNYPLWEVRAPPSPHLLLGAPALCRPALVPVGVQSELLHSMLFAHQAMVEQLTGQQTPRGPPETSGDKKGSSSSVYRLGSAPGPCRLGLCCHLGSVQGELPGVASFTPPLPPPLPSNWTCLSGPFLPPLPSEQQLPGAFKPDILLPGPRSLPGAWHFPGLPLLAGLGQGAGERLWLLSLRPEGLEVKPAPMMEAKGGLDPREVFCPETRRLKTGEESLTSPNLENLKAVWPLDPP
# How it was run: as §1
# [11] = target: T7, ETV3 (Homo sapiens, UniProt P41162-2 1-143); details: protein: recombinant; tags: N-terminal GST; dsDNA, one strand shown
# T7 sequence: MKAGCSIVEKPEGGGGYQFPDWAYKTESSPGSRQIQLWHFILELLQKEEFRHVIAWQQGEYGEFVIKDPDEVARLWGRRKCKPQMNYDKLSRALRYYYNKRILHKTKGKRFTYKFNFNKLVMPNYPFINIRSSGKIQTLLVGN
# How it was run: as §1
# [12] = target: ETV6 (Homo sapiens, UniProt P41212 1-452); details: protein: recombinant; tags: N-terminal GST; dsDNA, one strand shown
# Sequence of ETV6 (P41212 whole entry): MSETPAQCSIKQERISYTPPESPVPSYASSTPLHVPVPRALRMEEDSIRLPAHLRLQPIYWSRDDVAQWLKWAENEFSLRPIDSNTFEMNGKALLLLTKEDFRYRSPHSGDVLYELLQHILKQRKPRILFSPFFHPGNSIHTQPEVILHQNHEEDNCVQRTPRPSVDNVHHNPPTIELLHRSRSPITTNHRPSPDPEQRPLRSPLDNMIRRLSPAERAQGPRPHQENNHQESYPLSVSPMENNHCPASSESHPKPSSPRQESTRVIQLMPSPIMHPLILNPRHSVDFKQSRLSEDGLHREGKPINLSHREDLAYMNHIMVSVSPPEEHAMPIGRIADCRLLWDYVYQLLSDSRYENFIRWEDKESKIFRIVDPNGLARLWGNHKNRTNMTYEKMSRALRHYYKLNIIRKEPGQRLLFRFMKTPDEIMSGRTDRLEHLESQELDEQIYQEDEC
# How it was run: as §1
# [13] = target: ETV1 (Homo sapiens, UniProt P50549 1-477); details: protein: recombinant; tags: N-terminal GST; dsDNA, one strand shown
# Sequence of ETV1 (P50549 whole entry): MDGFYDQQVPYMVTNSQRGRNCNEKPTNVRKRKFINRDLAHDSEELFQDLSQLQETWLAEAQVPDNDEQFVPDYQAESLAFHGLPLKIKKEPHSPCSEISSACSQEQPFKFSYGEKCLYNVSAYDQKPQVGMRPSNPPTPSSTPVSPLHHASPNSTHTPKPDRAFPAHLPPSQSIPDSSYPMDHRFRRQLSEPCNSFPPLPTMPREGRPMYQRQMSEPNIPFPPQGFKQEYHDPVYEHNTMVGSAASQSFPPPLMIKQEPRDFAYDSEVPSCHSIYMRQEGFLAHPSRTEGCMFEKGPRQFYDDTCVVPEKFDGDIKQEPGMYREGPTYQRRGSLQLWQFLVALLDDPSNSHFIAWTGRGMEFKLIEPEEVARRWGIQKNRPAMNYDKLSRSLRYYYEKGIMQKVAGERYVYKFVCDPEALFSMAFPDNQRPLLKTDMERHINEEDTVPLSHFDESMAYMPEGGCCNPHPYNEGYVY
# How it was run: as §1
# [14] = target: T8, SPDEF (Homo sapiens, UniProt O95238 1-335); details: protein: recombinant; tags: N-terminal GST; dsDNA, one strand shown
# T8 sequence: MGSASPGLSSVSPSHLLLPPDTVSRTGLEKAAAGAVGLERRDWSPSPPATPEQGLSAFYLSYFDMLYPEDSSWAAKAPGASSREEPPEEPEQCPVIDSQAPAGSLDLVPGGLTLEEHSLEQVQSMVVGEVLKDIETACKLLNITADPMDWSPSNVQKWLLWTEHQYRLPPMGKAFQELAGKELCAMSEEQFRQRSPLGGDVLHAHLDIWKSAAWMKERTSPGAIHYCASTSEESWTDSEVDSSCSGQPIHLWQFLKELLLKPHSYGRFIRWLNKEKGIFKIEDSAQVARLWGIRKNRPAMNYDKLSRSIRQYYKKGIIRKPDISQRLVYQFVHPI
# How it was run: as §1
# [15] = target: T9, ETV7 (Homo sapiens, UniProt Q9Y603 1-341); details: protein: recombinant; tags: N-terminal GST; dsDNA, one strand shown
# T9 sequence: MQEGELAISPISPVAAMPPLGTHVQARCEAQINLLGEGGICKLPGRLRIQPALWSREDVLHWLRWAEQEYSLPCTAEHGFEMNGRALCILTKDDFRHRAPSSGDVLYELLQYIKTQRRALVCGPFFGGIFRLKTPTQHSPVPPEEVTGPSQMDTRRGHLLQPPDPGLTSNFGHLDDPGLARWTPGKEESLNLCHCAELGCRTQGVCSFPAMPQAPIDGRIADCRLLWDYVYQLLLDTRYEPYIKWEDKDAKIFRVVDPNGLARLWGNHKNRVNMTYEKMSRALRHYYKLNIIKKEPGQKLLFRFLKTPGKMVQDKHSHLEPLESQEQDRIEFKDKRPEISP
# How it was run: as §1
# [16] = target: T10, ELF5 (Homo sapiens, UniProt Q9UKW6-2 1-255); details: protein: recombinant; tags: N-terminal GST; dsDNA, one strand shown
# T10 sequence: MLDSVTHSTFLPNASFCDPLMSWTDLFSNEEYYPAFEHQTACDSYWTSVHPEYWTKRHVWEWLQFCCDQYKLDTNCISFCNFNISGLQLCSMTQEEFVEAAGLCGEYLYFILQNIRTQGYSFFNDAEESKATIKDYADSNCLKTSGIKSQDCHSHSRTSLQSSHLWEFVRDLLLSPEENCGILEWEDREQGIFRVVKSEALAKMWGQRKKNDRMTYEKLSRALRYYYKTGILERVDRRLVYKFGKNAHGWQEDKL
# How it was run: as §1
# Sequence of ETV5 (P41161 whole entry, the tested form may be a part): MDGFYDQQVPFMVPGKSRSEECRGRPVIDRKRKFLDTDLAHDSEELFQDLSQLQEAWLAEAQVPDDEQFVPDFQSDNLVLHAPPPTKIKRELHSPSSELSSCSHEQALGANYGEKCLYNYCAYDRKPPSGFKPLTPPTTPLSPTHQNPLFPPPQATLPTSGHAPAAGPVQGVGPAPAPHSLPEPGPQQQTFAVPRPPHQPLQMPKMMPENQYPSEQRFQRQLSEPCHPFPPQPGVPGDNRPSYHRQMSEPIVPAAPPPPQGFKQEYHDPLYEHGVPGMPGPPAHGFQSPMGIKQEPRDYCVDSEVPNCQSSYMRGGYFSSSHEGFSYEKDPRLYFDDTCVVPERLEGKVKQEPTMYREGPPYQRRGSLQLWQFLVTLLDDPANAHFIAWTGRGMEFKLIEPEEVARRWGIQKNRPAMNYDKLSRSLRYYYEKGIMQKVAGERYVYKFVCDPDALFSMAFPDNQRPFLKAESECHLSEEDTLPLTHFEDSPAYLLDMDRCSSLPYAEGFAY
Sequence,binding signal [1],binding signal [2],binding signal [3],binding signal [4],binding signal [5],binding signal [6],binding signal [7],binding signal [8],binding signal [9],binding signal [10],binding signal [11],binding signal [12],binding signal [13],binding signal [14],binding signal [15],binding signal [16]
GTTAAA,"1.02 fold enrichment (6-mer frequency, TF over GST control)","1.01 fold enrichment (6-mer frequency, TF over GST control)","1.17 fold enrichment (6-mer frequency, TF over GST control)","1.07 fold enrichment (6-mer frequency, TF over GST control)","1.04 fold enrichment (6-mer frequency, TF over GST control)","1.11 fold enrichment (6-mer frequency, TF over GST control)","1.29 fold enrichment (6-mer frequency, TF over GST control)","1.27 fold enrichment (6-mer frequency, TF over GST control)","1.09 fold enrichment (6-mer frequency, TF over GST control)","1.04 fold enrichment (6-mer frequency, TF over GST control)","1.04 fold enrichment (6-mer frequency, TF over GST control)","1.08 fold enrichment (6-mer frequency, TF over GST control)",–,–,–,–
TAGTAA,"1.05 fold enrichment (6-mer frequency, TF over GST control)","1.54 fold enrichment (6-mer frequency, TF over GST control)","1.07 fold enrichment (6-mer frequency, TF over GST control)","1.05 fold enrichment (6-mer frequency, TF over GST control)","1.04 fold enrichment (6-mer frequency, TF over GST control)","1.12 fold enrichment (6-mer frequency, TF over GST control)","1.06 fold enrichment (6-mer frequency, TF over GST control)","1.59 fold enrichment (6-mer frequency, TF over GST control)","1.09 fold enrichment (6-mer frequency, TF over GST control)","1.04 fold enrichment (6-mer frequency, TF over GST control)","1.06 fold enrichment (6-mer frequency, TF over GST control)","1.07 fold enrichment (6-mer frequency, TF over GST control)","1.07 fold enrichment (6-mer frequency, TF over GST control)","1.02 fold enrichment (6-mer frequency, TF over GST control)","1.16 fold enrichment (6-mer frequency, TF over GST control)","1.04 fold enrichment (6-mer frequency, TF over GST control)"

# Reference: PMC7862700, “An all-to-all approach to the identification of sequence-specific readers for epigenetic DNA modifications on cytosine”
